# Bioassay records (PubChem)
# Sampled rows, rich in hits. Any-hit rate of the full collection: about 3%.
# HEK293 cAMP cs – raises cAMP in parental HEK293 cells, TSHR agonist counter-screen | parental HEK293 CNG cAMP sensor, membrane potential fluorescence | Potency, µM (titrated, usually from 57.1 µM), for the others: at the highest dose activation, hits mostly activators | 73,000 compounds, 2.5% hits; further: % of control where 0% means no effect; nearly all actives have a fitted effect of over 55% in size
#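 Parental HEK 293 cells stably expressing a modified CNG channel (no TSHR) report cAMP rise as membrane depolarization. Membrane potential dye with 100 uM RO 20-1724 was loaded for 60 min at room temperature, then compound added for 30 min; fluorescence read at 590 nm.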
# TSHR agonist – TSH receptor (human) agonism; P16473; HEK293-CNG-TSHR cells (CNG channel as cAMP sensor), membrane potential dye, cAMP; Potency, µM (doses to about 57.1 µM), for the others: at the highest dose activation, usual class: activators; 73,000 compounds, 0.48% hits; AID 926; active means well fitted activation curve with a large enough effect in the main read-out, with a control signal flat, not every such curve was filed as active; inconclusive means small, poorly fitted or top-dose-only effect, or a change in a side signal; inactive means no such curve, though single readings can be large or run the other way; % of control where 0% means no effect;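 further: the control signal comes from parental cells without the receptor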
#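 HEK 293 cells stably expressing TSHR and a modified CNG channel, with CNG-only parental cells as counterscreen, were preloaded 60 min at room temperature with membrane potential dye containing 100 uM RO 20-1724. Compound exposure was 30 min, and depolarization was read as fluorescence at 590 nm.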
# Caspase-1 inhib – blocks human caspase-1 allosterically or competitively; P29466; Potency, µM (top dose mostly 57.5 µM), without a hit: top-dose activity change, negative = inhibition, hits mostly inhibitors; 75,000 compounds, 0.03% hits; Caspase-1 enzyme, Ac-WEHD-AFC fluorogenic rate;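 further: plate controls were vehicle for no effect and no substrate for full effect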
# 15-hLO inh – inhibitors of human 15-lipoxygenase (ALOX15) | P16050 | purified 15hLO-1, xylenol orange hydroperoxide absorbance | Potency, µM (doses to about 57.1 µM), for inactives: top-dose activity change, negative = inhibition, most hits filed as inhibitors | 74,000 compounds, 1.4% hits | AID 887; further: on the % scale 0 is the no-effect control and ±100 the full control effect; nearly all actives have a fitted effect of over 55% in size
#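 Inhibition is scored from a chromogenic endpoint. After 15 min enzyme-compound contact, arachidonic acid (50 uM final) reacts 6 min with 40 nM 15hLO-1 at room temperature, then Fe-XO reagent is added for 30 min and absorbance ratio recorded.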
# ALOX15B inhib – 15-hLO-2 (ALOX15B) enzyme inhibition; O15296; purified 15hLO-2, xylenol orange hydroperoxide absorbance; Potency, µM (titrated, usually from 57.1 µM), for the others: top-dose activity change, negative = inhibition, actives largely listed as inhibitors; 110,000 compounds, 0.56% hits; AID 881; further: on the % scale 0 is the no-effect control and ±100 the full control effect; nearly all actives have a fitted effect of over 60% in size
#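 Purified human 15hLO-2 (50 nM) preincubated 15 min with compound, then 45 uM arachidonic acid for 90 min at RT in 25 mM Hepes pH 7.5, 0.01% Triton X-100. Hydroperoxide detected by Fe-xylenol orange; 573/405 nm absorbance ratio.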
# Casp7 inh – allosteric or competitive inhibitors of human caspase-7; P55210; Potency, µM (series often up to 57.5 µM), inactives show top-dose activity change, negative = inhibition, most hits filed as inhibitors; recombinant caspase-7, Ac-DEVD-AFC fluorescence rate; 75,000 compounds, 0.02% hits; active means well fitted inhibition curve with a large enough effect in the main read-out, with a control signal flat, not every such curve was filed as active; inconclusive means small, poorly fitted or top-dose-only effect, or a change in a side signal; further: % of control where 0% means no effect
# Numbers without * were called inactive; ? = inconclusive; / = no result shown; ! = not active in a repeat; [ ] = remark or other dose. Unless noted, the call rests on the fitted dose curve; in most records, active means well fitted curve in the direction sought with a large enough effect; inconclusive means small, poorly fitted or top-dose-only effect, or another doubt; inactive means no such curve, though single readings can be large; an effect the other way counts as inactive or inconclusive. Potency means the concentration at half of the fitted maximal effect.
SMILES,HEK293 cAMP cs,TSHR agonist,Caspase-1 inhib,15-hLO inh,ALOX15B inhib,Casp7 inh
CC=O,?,?,-3%,-5%,4%,0%
CC(NS(=O)(=O)c1ccc(CCC(=O)N2CCN(C)CC2)cc1)c1ccccc1 (centres undefined),4µM*,?,-1%,0%,5%,-1%
CCN(CC)C(=O)N[C@@H]1C=C2c3cccc4[nH]cc(c34)C[C@@H]2N(C)C1,16µM*!,?,/,/,/,/
c1ccc(CN2CCC3(CCc4ccccc43)CC2)cc1,32µM*,?,1%,-14%[25.6 µM],62%,1%
O=C(Nc1cccnc1)c1c(O)c2c(n(Cc3ccccc3)c1=O)CCCC2,13µM*,?,0%,19%,32%,1%
C=CCN1CC[C@]23c4c5ccc(O)c4O[C@@H]2/C(=N/NC(=O)c2ccccc2)CC[C@@]3(O)[C@H]1C5,3%,2%,2%,-5%,9%,0%
CN1C[C@H](C(=O)N[C@]2(C)O[C@@]3(O)[C@@H]4CCCN4C(=O)[C@H](Cc4ccccc4)N3C2=O)C=C2c3cccc4[nH]cc(c34)C[C@H]21,11%,-24%,/,2.5µM*,-12%,?
CCCCC/C=C\C/C=C\C/C=C\C/C=C\CCCC(=O)Nc1ccc(O)cc1C,/,/,/,/,9%[0.0915 µM],/
CN1C[C@@H](CS(=O)(=O)N(C)C)C[C@H]2c3cccc4c3c(cn4C)C[C@@H]21,11%,4%,1%,3%,4%,-1%
COc1cc2c(cc1O)CCN[C@H]2C,3%,2%,/,/,/,/
C[C@@H]1O[C@H]1P(=O)(O)O,?,?,1%,0%,10%,1%
O=c1c2ccccc2nc(N2CCCC2)n1-c1ccccc1,/,/,/,/,-1%,/
CN[C@H]1[C@H](C)O[C@@H](O[C@@H]2C/C=C(/C)C/C(C)=C\C=C/CC[C@@H](C)CNC(=O)/C=C\C=C/[C@H]2C)C[C@@H]1O,4%[11.4 µM],-1%[11.4 µM],/,/,/,/
Nc1cc(Cl)ccc1O,-17%,-19%,-6%,1.6µM*,-2%,-10%
c1ccc(CCN2CCCCCC2)nc1,12%[11.4 µM],-5%[11.4 µM],-4%[11.5 µM],6%[11.4 µM],4%[11.4 µM],-2%[11.5 µM]
O[N+]1=CC=CCC1=S.On1ccccc1=S.[Zn],/,/,-5%,2.5µM*,?,-9%
c1ccc(Nc2ccc(Nc3ccccc3)cc2)cc1,-54%,?,-2%,4µM*,13µM*,-6%
CCCN1CC[C@@H]2c3cc(O)ccc3CC[C@H]21,?,?,1%,4%,2%,1%
CCC(=O)Nc1c(C)nn(C(=O)CC)c1C,32µM*,?,-1%,1%,14%,2%
O=C1C(c2ccccc2)=C(N2CC2)c2ccccc21,/,/,/,/,-5%,/
CN(C)[C@@H]1C(=O)C(C(N)=O)=C(O)[C@]2(O)C(=O)C3=C(O)c4c(O)cccc4[C@@](C)(O)[C@@H]3C[C@@H]12,4%,-4%,/,/,/,/
CCc1nc(CNC(=O)c2cc(OC)c(OC)c(OC)c2)no1,5%,-3%,1%,10µM*,4%,-1%
C[C@@H](Cc1cccc(C(F)(F)F)c1)NCCCc1ccccc1,40µM*,?,0%,-3%[25.6 µM],58%,0%
CC(O)(CS(=O)(=O)c1ccccc1)C(=O)Nc1cccc(C(F)(F)F)c1 (centres undefined),/,/,/,/,-9%,/
